# Screen size: about 1,400 compounds; about 1,000 (71%) were called active. The rule behind the calls is not given here. The set was probably picked from earlier hits. The list is a sample of the results. Entries with a potency or affinity are not part of this list.
# Experiment: inhibitors of HIV Env-driven cell fusion, dose response, cherry-pick (AID 652057)
# Conditions: HeLa-JRFL Env/CEM21 cell fusion, luciferase; series mostly up to 35 µM
row,SMILES,"activity change, negative = inhibition"
1,C[C@H]1CN([C@@H](C)CO)C(=O)Cc2cc(N(C)C)ccc2O[C@H]1CN(C)CC1CC1,inactive
2,Cc1ccc2c(c1)C(=C(C#N)C#N)CCN2,inactive
3,O=C(Nc1ccc(N2CCN(C(=O)c3ccccc3)CC2)c(Cl)c1)c1cccnc1,inactive
4,CCCNC(=O)C[C@@H]1C[C@@H]2c3cc(NC(=O)Cc4ccncc4)ccc3O[C@@H]2[C@@H](CO)O1,inactive
5,C[C@H](CO)N1C[C@H](C)[C@@H](CN(C)C(=O)NC2CCCCC2)Oc2c(cccc2N(C)C)C1=O,inactive
6,CCCNC(=O)C[C@@H]1C[C@H]2c3cc(NC(=O)c4cccnc4)ccc3O[C@H]2[C@H](CO)O1,inactive
7,C[C@@H]1CN([C@@H](C)CO)C(=O)c2cc(NC(=O)c3ccccc3)ccc2O[C@@H](C)CCCCO[C@H]1CN(C)Cc1ccc(C(=O)O)cc1,inactive
8,C[C@@H]1CCCCO[C@H](CN(C)C)[C@H](C)CN([C@@H](C)CO)C(=O)c2cc(NS(=O)(=O)c3cn(C)cn3)ccc2O1,inactive
9,COc1ccc(CN(C)C[C@@H]2Oc3ccc(NC(=O)Nc4ccc(OC)cc4)cc3C(=O)N([C@H](C)CO)C[C@@H]2C)cc1,inactive
10,CNC[C@H]1Oc2c(NC(=O)Nc3ccc(C(F)(F)F)cc3)cccc2C(=O)N([C@@H](C)CO)C[C@H]1C,inactive
11,O=C(N[C@@H]1CC[C@H](CCNS(=O)(=O)c2ccc(F)cc2)O[C@@H]1CO)C1CC1,inactive
12,O=C(COC(=O)c1cc(S(=O)(=O)N2CCOCC2)ccc1O)NCc1ccc2c(c1)OCO2,inactive
13,CC(C)CNS(=O)(=O)c1ccc(CCC(=O)N2CCN(Cc3ccc4c(c3)OCO4)CC2)cc1,inactive
14,C[C@H]1NC(=O)[C@@]2(C)[C@H](c3ccccc3)[C@H]3COc4ccccc4[C@@H]3N2C1=O,inactive
15,COCC(=O)N1C[C@@H](C)[C@H](OC)CN(C)C(=O)c2ccc(NC(=O)c3ccc(OC)cc3)cc2OC[C@@H]1C,inactive
16,Nc1c(S(=O)(=O)c2ccccc2)cnc2c(-c3ccc(F)cc3)cnn12,inactive
17,Cc1cc(Cl)ccc1OCC(=O)NNC(=O)C1CSC2(C)CCC(=O)N12 (stereo not given),inactive
18,O=C(Nc1cccc(F)c1)c1cc(S(=O)(=O)N2CCC(C(=O)O)CC2)ccc1F,inactive
19,CCc1cc2c(NCc3ccco3)ncnc2s1,inactive
20,Nc1ncn([C@H]2C[C@H](O)[C@@H](CO)O2)c(=O)n1,inactive
21,Nc1nc2c(ncn2[C@@H]2O[C@H](C(=O)NCC(c3ccccc3)c3ccccc3)[C@@H](O)[C@H]2O)c(=O)[nH]1,inactive
22,N#C[C@H]1[C@@H](c2ccccc2/C=C/c2ccccc2)[C@@H](CO)N1S(=O)(=O)c1cccc(F)c1,inactive

row,SMILES,"activity change, negative = inhibition"
1,O=C(Nc1ccc(CN2CCS(=O)(=O)CC2)cc1)c1ccc(C(F)(F)F)cc1,inactive
2,Cc1ccc(-n2nnnc2-c2cnn(-c3ccc(F)cc3)c2C(F)(F)F)cc1,inactive
3,Cn1c(SCc2nc(-c3ccc(Cl)cc3)no2)nnc1-c1cccs1,inactive
4,Cc1cccc(C)c1NC(=O)CCCSc1nnc(-c2ccc(Cl)cc2)n1-c1ccccc1,inactive
5,COc1ccc(-c2c(C)nn3c(C(F)(F)F)cc(C)nc23)cc1,inactive
6,O=C(CN1CCN(Cc2ccc(Cl)cc2)C1=O)NCCCN1CCN(c2ccc(F)cc2)CC1,inactive
7,C[C@H]1CN([C@@H](C)CO)C(=O)c2cccc(NC(=O)C3CCCCC3)c2O[C@H]1CN(C)S(C)(=O)=O,inactive
8,COCC(=O)N(C)C[C@H]1Oc2ncc(Br)cc2C(=O)N([C@H](C)CO)C[C@H]1C,inactive
9,CCCNC(=O)N1[C@H](C#N)[C@H](c2ccc(-c3cccc(OC)c3)cc2)[C@@H]1CO,inactive
10,COc1ccccc1C#Cc1ccc([C@H]2[C@H](C#N)N(C(=O)C3CCCC3)[C@H]2CO)cc1,inactive
11,CCCNC(=O)N1[C@H](C#N)[C@H](c2ccc(-c3ccc(C(=O)N(C)C)cc3)cc2)[C@@H]1CO,inactive
12,N#C[C@@H]1[C@H](c2ccc(-c3cccc(F)c3)cc2)[C@H](CO)N1C(=O)c1cccnc1,inactive
13,O=S(=O)(NCC[C@H]1CC[C@H](NS(=O)(=O)c2ccccc2Cl)[C@H](CO)O1)c1ccc(Cl)cc1,inactive
14,O=S(=O)(NCC[C@@H]1CC[C@@H](NS(=O)(=O)c2ccccc2Cl)[C@H](CO)O1)c1ccc(Cl)cc1,inactive
15,COc1ccc(OCC(=O)Nc2cc(-c3nn(C)c(=O)c4ccccc34)ccc2OC)cc1,inactive
16,COc1ccc(-c2nn(C)c(=O)c3ccccc23)cc1NC(=O)COc1ccccc1,inactive
17,COc1ccc(NS(=O)(=O)c2ccc3c(c2)OCCO3)cc1OC,inactive
18,COc1ccc(N2CCn3c2nc2c3c(=O)n(CCCc3ccccc3)c(=O)n2C)c(OC)c1,inactive
19,CCOC(=O)C(C)Oc1cccc2c(=O)n(CC(=O)NCCc3ccc(OC)c(OC)c3)ccc12 (stereo not given),inactive
20,O=C(CCN1CCCCC1)N[C@H]1CC[C@H](CCn2cc(-c3ccccc3)nn2)O[C@@H]1CO,inactive
21,O=C(Cc1ccncc1)N[C@H]1CC[C@@H](CCn2cc(-c3ccccc3F)nn2)O[C@@H]1CO,inactive
22,COc1ccc(-c2cn(CC[C@H]3CC[C@H](NS(=O)(=O)c4ccccc4C)[C@H](CO)O3)nn2)cc1,inactive

row,SMILES,"activity change, negative = inhibition"
1,O=C(CCN1CCCCC1)N[C@@H]1CC[C@@H](CCn2cc(-c3ccccc3)nn2)O[C@@H]1CO,inactive
2,Cc1ccc(C2CC(=O)c3cnc(N4CCc5ccccc5C4)nc3C2)cc1 (stereo not given),inactive
3,COc1ccccc1N/C(N)=N/c1nc(CSc2ccc(C)cc2)cc(=O)[nH]1,inactive
4,COc1ccc(NC(=O)C2(C)CCN2Cc2ccccc2OC(F)F)cc1OC (stereo not given),inactive
5,CCCc1cc(C(=O)NCc2ccc(OC)cc2)no1,inactive
6,CCCCCCCCCCn1c2c(c(=N)c3c1CCC3)CCC2,inactive
7,C[C@H](CO)N1C[C@H](C)[C@H](CN(C)Cc2ccccc2)Oc2c(NC(=O)Nc3ccc4c(c3)OCO4)cccc2C1=O,inactive
8,C[C@@H]1CN([C@@H](C)CO)C(=O)c2cc(NC(=O)c3ccncc3)ccc2O[C@@H]1CN(C)Cc1ccncc1,inactive
9,C[C@@H]1CN([C@@H](C)CO)C(=O)c2cc(NC(=O)c3ccncc3)ccc2O[C@H]1CN(C)Cc1ccncc1,inactive
10,C[C@H](CO)N1C[C@H](C)[C@@H](CN(C)CC2CC2)Oc2ccc(NS(C)(=O)=O)cc2CC1=O,inactive
11,COc1ccc(NC(=O)CN2CCC(C(N)=O)(N3CCCCC3)CC2)cc1,inactive
12,CCc1ccc(C(=O)CN2C(=O)NC(C)(c3ccc(C)cc3)C2=O)cc1 (stereo not given),inactive
13,C=CC[n+]1c(-c2ccc(OC)c(OC)c2)csc1NNC(=O)Nc1ccccc1,inactive
14,CC(=O)c1ccc([C@H]2C[C@@]34CN(C(=O)OC(C)(C)C)S(=O)(=O)[C@H]3C[C@H]2O4)cc1,inactive
15,CO[C@@H]1CN(C)C(=O)c2cc(NS(=O)(=O)c3ccc(C)cc3)ccc2OC[C@H](C)N(C(=O)NC(C)C)C[C@@H]1C,inactive
16,O=C(C[C@@H]1C[C@H]2c3cc(NC(=O)C4CCC4)ccc3O[C@H]2[C@H](CO)O1)NCC(F)(F)F,inactive
17,COc1ccc(N2CCN(C(=O)C3CCC(Cn4c(=S)[nH]c5ccccc5c4=O)CC3)CC2)cc1 (stereo not given),inactive
18,C[C@@H]1CN([C@H](C)CO)S(=O)(=O)c2ccc(C#Cc3cccc(F)c3)cc2O[C@@H]1CN(C)C(=O)CN1CCOCC1,inactive
19,Cc1[nH]c2ccccc2c1/C=N\NC(=O)c1ccccc1Cl,inactive
20,CCn1c(/C=C/N(C)c2ccccc2)[n+](CC)c2ccc(Cl)cc21,inactive
21,Cc1nc2ccccc2c2oc(C(=O)NCc3ccc4c(c3)OCO4)cc12,inactive
22,O=C(C[C@H]1C[C@H]2c3cc(NC(=O)C4CCC4)ccc3O[C@H]2[C@H](CO)O1)NCc1ccc2c(c1)OCO2,inactive

row,SMILES,"activity change, negative = inhibition"
1,O=C(Nc1cc2c3c(c1)CC(=O)N3CCC2)c1ccc(Cl)cc1,inactive
2,COC(=O)[C@]12CCCCC=C1N(Cc1ccco1)C(=O)[C@H](CC(=O)NCCc1ccccc1OC)C2,inactive
3,Cc1nn(C)c(Cl)c1NC(=O)OCc1ccc(Cl)cc1Cl,inactive
4,COc1ccc(CCNC(=O)COC(=O)c2cccn2C)cc1,inactive
5,O=C(Nc1cccn(Cc2c(Cl)cccc2Cl)c1=O)c1ccc(Cl)cc1,inactive
6,COc1ccccc1S(=O)(=O)Cc1ccc(C(=O)N2CCN(c3cccc(Cl)c3)CC2)o1,inactive
7,O=C(c1ccccc1F)N1CCN(Cc2cccc(Cl)c2)CC1,inactive
8,Cc1ccc(NC(=O)c2ccc(OCC3CCCO3)cc2)cc1Cl (stereo not given),inactive
9,CNC[C@H]1Oc2c(NC(=O)Nc3ccc4c(c3)OCO4)cccc2C(=O)N([C@H](C)CO)C[C@@H]1C,inactive
10,COC(=O)[C@H](Cc1ccccc1)NC(=O)Cn1cnc(C(=O)Nc2ccc(C)c(C)c2)n1,inactive
11,O=C(COc1ccc(-n2cnnn2)cc1)Nc1ccc(F)c(F)c1,inactive
12,Cn1c(CN2CCCCC2)nc2cc(NC(=O)c3ccc(Cl)cc3)ccc21,inactive
13,O=C(Cc1ccc(Cl)cc1Cl)Nc1ccncc1,inactive
14,CCOc1ccc(-c2cc(CCCC(=O)Nc3cccc(OC)c3)no2)cc1,inactive
15,C[C@@H]1CN([C@@H](C)CO)C(=O)c2cc(NS(=O)(=O)c3ccccc3)ccc2O[C@H]1CN(C)Cc1ccc(Oc2ccccc2)cc1,inactive
16,Cc1onc(-c2ccccc2)c1C(=O)Nc1ccc(Br)cc1Cl,inactive
17,Cc1onc(-c2ccccc2)c1C(=O)NC(=S)NNC(=O)c1ccc(O)cc1,inactive
18,O=C(C[C@@H]1C[C@@H]2c3cc(NC(=O)C4CCC4)ccc3O[C@@H]2[C@@H](CO)O1)NCC(F)(F)F,inactive
19,Cc1ccc(S(=O)(=O)N(C)c2ccc(C(=O)N3CCN(Cc4ccc5c(c4)OCO5)CC3)cc2)cc1,inactive
